Screening data deposited in PubChem by National Center for Advancing Translational Sciences (NCATS).
MCF10A rereplic = DNA re-replication induction in MCF 10a cells; Potency, µM (series often up to 46.1 µM), actives largely listed as activators; 350,000 compounds, 2.9% hits; MCF 10A DNA re-replication, Hoechst nuclear intensity, 48 h; also: nearly all actives have a fitted effect of over 50% in size
KB-3-1 cytotox = KB-3-1 parental cell cytotoxicity; KB-3-1 viability, CellTiter-Glo ATP luminescence, 72 h; Potency, µM (doses to about 46.1 µM), most hits filed as cytotoxic; 400,000 compounds, 1.4% hits; also: nearly all actives have a fitted effect of over 60% in size
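Parental KB-3-1 viability, qHTS format: 72 h compound exposure, 37 °C; CellTiter-Glo; media-only wells and DMSO plates as controls; concentration-effect fits on corrected data.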
SW480 rerep = induces DNA re-replication in SW480 colon adenocarcinoma cells. AID 624297. 340,000 compounds, 1.8% hits. SW480 DNA re-replication, Hoechst DNA content imaging, 48 h. Potency, µM (top dose mostly 46.1 µM), most hits filed as activators; also: nearly all actives have a fitted effect of over 55% in size
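Treated cells incubate 48 hr (37 C, 5% CO2), are stained 40 min with Hoechst, and nuclear fluorescence is enumerated; a rise in nuclei with high DNA signal marks re-replication.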
hERG WT inh = KCNH2 (human, wildtype) channel inhibition. Q12809. activity change, % at 1.84 µM. AID 720551. 340,000 compounds, 0.37% hits. U2OS, BacMam KCNH2, thallium flux FluxOr; active compounds read low;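 active = maximum activity change below -70%; inconclusive = maximum activity change between -70% and -50%; inactive = maximum activity change above -50%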
Target sequence (Q12809 whole entry, looked up): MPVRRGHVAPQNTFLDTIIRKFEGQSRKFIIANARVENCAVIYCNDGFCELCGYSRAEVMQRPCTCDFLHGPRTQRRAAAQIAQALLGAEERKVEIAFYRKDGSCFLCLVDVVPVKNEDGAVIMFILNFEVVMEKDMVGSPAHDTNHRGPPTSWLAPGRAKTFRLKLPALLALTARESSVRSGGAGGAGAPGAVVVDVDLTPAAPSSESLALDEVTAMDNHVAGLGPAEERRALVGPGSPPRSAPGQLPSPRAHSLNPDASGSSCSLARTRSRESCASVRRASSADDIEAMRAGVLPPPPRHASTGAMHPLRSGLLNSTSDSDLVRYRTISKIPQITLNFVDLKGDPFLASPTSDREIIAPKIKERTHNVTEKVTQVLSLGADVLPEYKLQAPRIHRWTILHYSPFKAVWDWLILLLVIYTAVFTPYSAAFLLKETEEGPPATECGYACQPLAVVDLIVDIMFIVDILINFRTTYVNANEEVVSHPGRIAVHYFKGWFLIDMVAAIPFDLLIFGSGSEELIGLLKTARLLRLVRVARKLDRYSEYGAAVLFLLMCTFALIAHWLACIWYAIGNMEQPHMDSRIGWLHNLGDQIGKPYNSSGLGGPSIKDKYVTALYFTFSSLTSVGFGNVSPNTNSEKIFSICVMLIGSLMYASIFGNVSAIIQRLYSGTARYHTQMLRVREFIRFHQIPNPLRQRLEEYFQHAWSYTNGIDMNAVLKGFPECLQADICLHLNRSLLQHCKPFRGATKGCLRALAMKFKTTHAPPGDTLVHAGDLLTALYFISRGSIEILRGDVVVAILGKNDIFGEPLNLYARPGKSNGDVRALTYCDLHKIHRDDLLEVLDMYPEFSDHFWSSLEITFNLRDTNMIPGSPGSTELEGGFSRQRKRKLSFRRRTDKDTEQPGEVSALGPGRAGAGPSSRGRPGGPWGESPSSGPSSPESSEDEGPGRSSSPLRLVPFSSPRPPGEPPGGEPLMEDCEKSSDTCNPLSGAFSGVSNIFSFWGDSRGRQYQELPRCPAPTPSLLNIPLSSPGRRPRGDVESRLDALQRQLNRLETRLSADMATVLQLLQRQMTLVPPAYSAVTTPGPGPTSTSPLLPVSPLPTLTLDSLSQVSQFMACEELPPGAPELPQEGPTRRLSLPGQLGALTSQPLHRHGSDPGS
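U2OS cells were transduced with wild-type KCNH2 virus (2.03 x 10^8 / mL) for 4 h at room temperature, then cultured overnight at 37 C. Thallium flux was read with FluxOr dye. Rate constants were normalized to DMSO controls.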
KCNH2 3.1 block = KCNH2 3.1 (human) potassium channel inhibition; activity change, % (tested at about 1.8 µM); AID 720553; 340,000 compounds, 0.95% hits; U2OS KCNH2 3.1, thallium flux FluxOr; active compounds read low;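 active = maximum activity change below -70%; inconclusive = maximum activity change from -70% to -50%; inactive = maximum activity change above -50%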;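 also: thallium influx rate constant from kinetic fluorescence after stimulation buffer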
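Kinetic fluorescence (2 min after stimulation buffer) measures Tl+ influx through KCNH2 3.1 expressed by viral transduction in U2OS cells; the rate constant is normalized against DMSO controls serving as positive and negative references.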
KB-V1 MDR tox = KB-V1 MDR subline cytotoxicity | 400,000 compounds, 3.4% hits | Potency, µM (doses to about 46.1 µM), usual class: cytotoxic | KB-V1 MDR cells viability, CellTiter-Glo, 72 h; also: nearly all actives have a fitted effect of over 60% in size
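Potencies derive from concentration-effect curves fitted to normalized luminescence (CellTiter-Glo) of KB-V1 cells treated for 72 h at 37 degrees C in phenol-red-free DMEM containing 10% FBS.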
A number is an active result; . = inactive; ? = inconclusive; / = no result given. Rows were chosen to be rich in hits. Some 7.6% of all compounds tested hit in one or more screens of this group. Unless noted, calls follow the shape of the dose curve; as a rule, active = well fitted curve in the direction sought with a large enough effect; inconclusive = small, poorly fitted or top-dose-only effect, or another doubt; inactive = no such curve, though single readings can be large; an effect the other way counts as inactive or inconclusive.

SMILES | MCF10A rereplic | KB-3-1 cytotox | SW480 rerep | hERG WT inh | KCNH2 3.1 block | KB-V1 MDR tox
COc1cccc(CNC(=O)CN(c2ccc(C)cc2)S(=O)(=O)N(C)C)c1OC | / | . | / | / | / | .
COc1ccc(CCNC(=O)C2CCN(C(=O)c3ccc(F)cc3)CC2)cc1 | 0.65µM | . | ? | . | . | .
COc1ccccc1-n1nnnc1SCC(=O)Nc1oc(C)c2c(C)n[nH]c(=O)c12 | . | . | 20.6µM | . | . | .
O=C(c1ccc(S(=O)(=O)c2ccc(F)cc2)c([N+](=O)[O-])c1)N1CCCCCC1 | ? | . | ? | . | . | 8.2µM
CCOC(=O)C1CCCN(C(=O)c2c(-c3ccccc3)noc2C)CC1 (centres undefined) | / | . | / | / | / | ?
Cc1ccc(OCC(=O)Nc2ccc(NC(=O)c3ccccc3)cc2)cc1C | . | . | . | . | . | .
N#C/C(=C(/O)c1ccc(F)cc1)c1nc2ccccc2s1 | ? | 8.2µM | . | . | . | ?
O=C(N[C@H]1C/C=C\C[C@@H](CC(=O)N(CCO)Cc2ccccc2)C(=O)NC[C@H](c2ccccc2)OC1=O)OCC1c2ccccc2-c2ccccc21 | 6.5µM | ? | . | . | . | .
O=C(Nc1ccc(S(=O)(=O)N2CCOCC2)cc1)c1ccco1 | . | . | . | . | . | .
O=C(Nc1nc(=O)n(C(=O)c2cccc(C(F)(F)F)c2)s1)c1ccccc1 | . | . | . | . | . | .
COc1ccc(NC(=O)c2c(C(=O)Nc3ccccc3)sc3nc(C)cc(=O)n23)cc1 | / | . | / | / | / | .
CCOC(=O)c1ccc(NC(=S)N(CCN2CCCCCC2)Cc2ccco2)cc1 | ? | . | . | . | -89.6 | .
CNCC(O)CN(c1ccccc1)c1ccccc1 (centres undefined) | ? | . | . | . | -81 | .
O=C(NCc1cccc(Cl)c1)c1cc(COc2ccc3ncccc3c2)on1 | . | 12µM | . | . | . | 3.3µM
CCOc1ccc(S(=O)(=O)Nc2cc3c(C(=O)OC)c(COC)oc3c3ccccc23)cc1 | / | 3.66µM | / | / | / | 14.6µM
Cc1ccc(NC2CCCN(C(=O)C3CCCC3)C2)cc1C (centres undefined) | . | . | . | . | / | ?
C[C@H]1CN([C@@H](C)CO)S(=O)(=O)c2ccc(Br)cc2O[C@H]1CN(C)S(=O)(=O)c1ccccc1 | / | . | / | . | . | ?
Clc1cccc(OCCN2CCOCC2)c1 | . | . | . | . | . | .
COC(=O)c1ccc(C(NC(=O)OCc2ccccc2)/C(F)=C/[C@@H](C)C(=O)NCc2ccc(OC)c(OC)c2)cc1 (some centres undefined) | ? | ? | 16.4µM | / | / | .
NC(=O)NNc1ncc(C(F)(F)F)cc1Cl | . | . | ? | . | . | .
O=C(CSc1ccc(-c2ccco2)nn1)Nc1ccc(F)cc1 | . | . | . | . | / | 10µM
COc1ccc(OC)c(-n2nnnc2SCC(=O)NCCc2ccccc2)c1 | 5.8µM | . | 7.31µM | . | . | ?
Fc1ccc(C2CC(c3cccs3)=NN2c2ccccc2)cc1 (centres undefined) | 3.55µM | . | ? | . | . | .
Cc1ccc(-n2c(C)cc3c2CC(C)(C)CC3=O)cc1C | ? | . | . | . | . | .
NC(=O)C1CCN(C2=C(Cl)C(=O)c3ccccc3C2=O)CC1 | 13µM | ? | ? | . | . | ?
SMILES | MCF10A rereplic | KB-3-1 cytotox | SW480 rerep | hERG WT inh | KCNH2 3.1 block | KB-V1 MDR tox
Cc1ccc2sc(NC(=O)C3CC3)nc2c1C | . | . | . | . | . | .
CN(C)S(=O)(=O)c1cccc(NC(=O)CCSc2ccc(Cl)cc2)c1 | . | ? | . | . | . | 11.6µM
Clc1ccc2oc(SCc3cccnc3)nc2c1 | . | . | ? | . | . | .
C(=C\c1ccccc1)/C=N/Nc1nc2ccccc2[nH]1 | 4.6µM | 15µM | ? | . | . | .
O=C(O)CCC(=O)Nc1ccccc1Oc1ccccc1 | . | . | . | . | . | .
O=C1C=C(N(CCO)Cc2ccccc2)c2ccccc2C1=O | 6.51µM | ? | 14.6µM | . | . | 18.4µM
O=S(=O)(Cc1ccc(Cl)cc1)NCc1cccnc1 | . | . | . | . | -78.4 | .
COc1ccc(C(=O)Nn2c(SCC(=O)c3ccc(Cl)cc3)nc3ccccc3c2=O)cc1 | . | . | . | . | . | 5.8µM
Cc1cc(Br)cc(C)c1OCCCCN(C)C | ? | . | ? | . | . | .
O=C(NCc1ccco1)c1cc2sccc2n1Cc1ccccc1 | . | . | . | . | . | 16µM
CCOc1ccc(S(=O)(=O)N/N=C2/CC(c3ccccc3)Oc3ccccc32)cc1 (centres undefined) | . | ? | . | . | . | 18µM
Cc1[nH]n(-c2ccccc2)c(=O)c1/C=N/N(C)c1ccccc1 | . | . | ? | . | . | 15µM
CC(C)N=C(N)/N=C(\N)Nc1ccc(Cl)cc1 | . | / | . | / | / | /
CCOc1ccc(C(=O)NCC(=O)N2CCC(C)CC2)cc1OCC | . | . | . | . | . | .
CCC(C(=O)OCC(=O)N(CC)c1c(N)n(Cc2ccccc2)c(=O)[nH]c1=O)c1ccccc1 (centres undefined) | . | . | . | . | . | .
O=C(c1ccc(S(=O)(=O)c2ccccc2Cl)c([N+](=O)[O-])c1)N1CCN(Cc2ccccc2)CC1 | ? | ? | 20.6µM | . | . | 2.31µM
CCCCCCCCN1C(=O)[C@H](CC(=O)NCCCCc2ccccc2)C[C@@]2(C(=O)OC)CC(C)(C)CC=C12 | / | . | / | / | / | ?
CC(C)(C)C(=O)C(C(c1ccccc1)N1CCOCC1)N1CCOCC1 (centres undefined) | ? | . | . | . | . | .
COc1cc(OC)cc(C(=O)NC(C(=O)Nc2ccc3c(c2)OCCO3)C(C)C)c1 (centres undefined) | . | . | . | . | . | .
O=C(C=Cc1ccccc1)c1c[nH]c2ccccc2c1=O | 6.5µM | 5.2µM | 8.2µM | . | . | 7.3µM
COC(=O)c1ccc(Cn2c(C)c(C(=O)NCc3cccc(C(F)(F)F)c3)sc2=O)o1 | / | . | / | / | / | ?
CCOC(=O)C#CC(CCc1ccccc1)OS(N)(=O)=O (centres undefined) | 5.2µM | . | . | . | . | .
Cc1c(O)ccc2cc(S(=O)(=O)c3ccccc3)c(=O)oc12 | 4.11µM | . | 1.84µM | . | . | .
Fc1ccc(C2N(c3ccccc3)C(=S)N3CCCN23)cc1 (centres undefined) | . | . | ? | -110 | -100 | .
O=C(CSCc1ccc(C(=O)O)cc1)Nc1ccc2ccccc2c1 | . | . | . | . | . | .
CCOc1ccc(C(C(=O)NC2CCCC2)N(Cc2ccccc2)C(=O)c2nsc(Cl)c2Cl)cc1 (centres undefined) | . | 20.6µM | ? | . | . | ?
